Results taken from the supplement of paper PMC6555819.

System: VDR:RXRa (NR concentration 270 nM, RXRa partner concentration 90 nM)
Test: PBM binding z-score (relative to random genomic background probes); higher = stronger binding; sequences stand for … in GC…GCGATTGACAGCGTAGAATGAAGG
Protocol: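 Protein-binding microarray (Agilent 4x180K custom design, double-stranded 60-nt probes: 5' GC cap, 34-nt variable region, 24-nt constant primer region; full probe sequence given). Purified or IVT nuclear receptor:RXRα heterodimers (3:1 NR:RXRα, mostly 270:90 nM) or homodimers were incubated for 1 h in PBS with 2% milk and no ligand, then detected with Alexa488 antibodies. Fluorescence from o1-orientation probes (~5 replicates averaged) was converted to z-scores against 500 random hg19 background probes. Variable regions are seed direct-repeat (DR0–DR5) sites, all their single-nucleotide variants and half-site ablations.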

Sequence | PBM binding z-score
GCTAGTTAGTCAGTAAAAGGTCACACACCGGTCG | 3.78
GCTAGCAGGCCATTTCGGTCACTCAATGACGGGC | -0.644
AGAATGAGGTTAAGATAAGGGAAACAGAATACAT | 1.62
GCTCGGAGGACAAGGTCCGAGCTTTGTCCGTAGA | -0.684
CGAACTAGGTCATTCACAGGACAGTGAATAGTAA | 2.53
TAGCCTAGGTCAGATCGGGTCAGTATACGCTATA | 3.75
ATCTGTAGGTAAAAGTTCAGTGAATCCCGAGGAT | 1.27
GCGCGGAGGACAAGGTCAGAGCTTTGTCCGTAGA | 1.4
CCTGCTAGGTCATGGTCAGCTTATCTACAGTATG | 1.54
TAGCCTAGGTCAGATCGGGCCAGTACACGCTATA | 0.906
CCTACTGGGCCAAAAAGGTCATGGATGCCGATAA | 4.54
CAAATTAGGTCAAAGGTCAAAGTCGAGCCAACCA | 6.81
TCATATAGGTAACCAGGTGAAAGTCCGTAAGTTA | 1.06
CGAACTAGGGCATGAGTTGATAGCAAATGCCGAT | 0.0428
CCGACTAGGGCAGAAAGGTTACCATACCATCCGG | 1.13
CCTGCTAGGTCATAGTCAGCTAATCTACAGTATG | 1.28
GCTGCTACGTCAGGTTGGTCAGCTAACGGGTACG | -0.773
GCTGCTAGATCAGGTTGGTCAGCTAACGGGTACG | -0.639
CGTCCAAGGTCATAGTAGGTCAGTGAAGACAGAT | 5.64
TAGCCTGGGTCATTCAGGGGCCAGTATAGAAAGC | 2.82

Sequence | PBM binding z-score
TCAGACAGGTGACGGTAACTCAGGTACGCAGTCG | 0.324
TCATATAGGTAATACTGGTGAAAGTCGGCATCTA | 0.963
CGTCAAAGTTCAAGGTAACCTAACAGAAAGCAGC | 3.96
GCATATAGGTAACACAAGGTGAAAGTCCGATTGT | 0.418
GCTTACGGGTCAAAGGTTATAGCGTGAATAGAAT | 5.55
CAAACTAGGTCACTGAGGTCAAAGTCCGTGCGTA | 7.99
CCTCGGACGACAGAAGGTCAGAGCTGTCCGCTTT | 0.84
GGAACGAGGGCAAGTTGCTAGCAGAGTTTGATGG | 0.604
TTACCAAGGTGAAGGTTGTTGATCCCTCTGTAGA | 0.381
CAAACTAGGTCACAGAGGTCATAGTCCGTGCGTA | 8.31
CAAACTAGGTCACAGAGGTCAAAGACCGTGCGTA | 7.76
ACATGTAGGTTATCGGGTCATTCAGTTTGCGCAT | 5.39
TCGATTAGGTTACCAATGGGGCATTCAGCTTTCT | 0.441
ATATGTTGGTTAAGGGTCATTCAGGTTGGTTCGC | 5.55
GATACATGGTCAAGGCCAGAGTACGCGTATTGAT | -0.256
ACTAGCAGGCCAAGTTTGGGTCACACAAACAAAG | 0.933
CCTACTGGGCCATCAGGACATTGATATCAACGTT | -0.324
AGAATGAGGTTACCAAAGATGAGGGAAACGCTTG | 1.03
CATACTGGGCCACGAAAGGTCATTGATTCAGTGA | 4.3
TCATGTAGGTAATACAGGTGAAAGTCGGCATCTA | 0.207
